# Hits are enriched below; roughly 2.2% of the tested compounds scored in any of these assays.
# NPR1 activator = GC-A stimulated cGMP production enhancers – HEK293 GC-A cells, cGMP TR-FRET, EC30 ANP, primary screen; Atrial natriuretic peptide receptor 1 (Homo sapiens), P16066; 0% at EC30 ANP, 100% saturating ANP; activation, % at 10 µM; 370,000 tested, 0.14% active; AID 1671463, 2021; in the data active = activation above about 40%
# Target sequence (P16066 whole entry, looked up): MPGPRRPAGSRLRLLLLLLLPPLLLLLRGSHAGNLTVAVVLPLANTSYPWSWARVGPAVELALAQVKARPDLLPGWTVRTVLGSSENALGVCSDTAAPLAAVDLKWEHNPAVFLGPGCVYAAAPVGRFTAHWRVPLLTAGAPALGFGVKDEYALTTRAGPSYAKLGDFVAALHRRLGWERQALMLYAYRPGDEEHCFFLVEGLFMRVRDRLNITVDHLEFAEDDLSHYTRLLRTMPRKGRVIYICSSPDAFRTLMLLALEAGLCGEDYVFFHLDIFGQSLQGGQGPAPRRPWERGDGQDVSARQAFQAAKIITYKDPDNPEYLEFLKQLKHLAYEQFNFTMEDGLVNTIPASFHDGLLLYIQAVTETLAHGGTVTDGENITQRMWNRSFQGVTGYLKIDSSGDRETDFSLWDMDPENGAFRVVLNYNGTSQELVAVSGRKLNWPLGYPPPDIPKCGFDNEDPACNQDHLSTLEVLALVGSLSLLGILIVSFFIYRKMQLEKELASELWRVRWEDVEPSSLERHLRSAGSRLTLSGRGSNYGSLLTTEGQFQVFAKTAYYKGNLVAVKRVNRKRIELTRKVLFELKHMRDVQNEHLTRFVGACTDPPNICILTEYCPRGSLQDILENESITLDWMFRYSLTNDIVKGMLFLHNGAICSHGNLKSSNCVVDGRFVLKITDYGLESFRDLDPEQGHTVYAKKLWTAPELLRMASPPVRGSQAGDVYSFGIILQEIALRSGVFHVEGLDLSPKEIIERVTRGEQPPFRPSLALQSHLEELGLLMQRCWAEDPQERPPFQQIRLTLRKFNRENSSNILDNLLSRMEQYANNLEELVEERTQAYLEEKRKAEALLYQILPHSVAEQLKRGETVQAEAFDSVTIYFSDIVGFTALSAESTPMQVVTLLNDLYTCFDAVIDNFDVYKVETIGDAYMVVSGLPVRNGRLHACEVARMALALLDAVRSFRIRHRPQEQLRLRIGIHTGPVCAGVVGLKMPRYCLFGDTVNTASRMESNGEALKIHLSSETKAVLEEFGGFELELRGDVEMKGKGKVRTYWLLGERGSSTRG
# ADAM10 inh = human ADAM10 inhibitors, primary screen, biochemical, QFRET, HTS. recombinant ADAM10, EDANS/DABCYL FRET peptide cleavage, 3 h. inhibition, % at 7 µM. 370,000 tested, 0.62% active. AID 720582, 2013;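 active = inhibition above a per-campaign cutoff equal to the mean of compounds falling between control-based bounds plus 3 SD, cut at about 20% in these data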;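 also: 0% = DMSO wells while the 100% control is not disclosed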
# NPR2 activator = human GC-B receptor activators, primary screen, HEK293 GC-B cells, cGMP TR-FRET, EC30 CNP | 0% at EC30 CNP, 100% saturating CNP | activation, % at 10 µM | AID 1920062, 2024 | Atrial natriuretic peptide receptor 2 (Homo sapiens), P20594 | 370,000 tested, 0.11% active;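 active = activation at 10 µM reaching about 35% in either raw or pattern-adjusted values, limit read from the data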
# KLK7 zymogen act = proKLK7 zymogen activators, primary screen, biochemical, fluorescence intensity; Kallikrein-7 (Homo sapiens), P49862; AID 652039, 2013; purified proKLK7, EDANS-DABCYL substrate fluorescence; 100% is mature enzyme control, 0% vehicle; activation, % at 7 µM; 370,000 tested, 0.9% active;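 active = activation above the mean of all tested compounds plus 3 SD, computed per campaign excluding outliers beyond control limits, cut at about 13% in these data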
# ADAM17 inh = ADAM17 inhibitors, primary screen, biochemical, QFRET; Disintegrin and metalloproteinase domain-containing protein 17 (Homo sapiens), P78536; recombinant ADAM17, EDANS/DABCYL FRET peptide cleavage; 370,000 tested, 0.83% active; inhibition, % at 6.95 µM; AID 720648, 2013;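 active = inhibition above the mean of compounds lying between control limits plus 3 SD, set per campaign, cut at about 8.5% in these data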;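 also: 0% = DMSO-only wells as the low control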
# ADAM10 counter = ADAM10 inhibitors, counter-screen for ADAM17 exosite inhibitor project, biochemical, FRET, human ADAM10; shares compounds with ADAM17 inh; AID 743256, 2014; recombinant ADAM10, EDANS/DABCYL FRET peptide cleavage, 3 h; inhibition, % at 6.95 µM; 2,900 tested, 47% active;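 active = mean inhibition over the triplicate runs exceeds the activity threshold set in the earlier primary screen, cut at about 20% in these data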;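 also: 0% = DMSO wells and 100% = marimastat wells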
# ADAM17 confirm = ADAM17 inhibitors, hit retest, confirmation, biochemical, QFRET peptide cleavage. shares compounds with ADAM17 inh. recombinant ADAM17, EDANS/DABCYL QFRET peptide cleavage. inhibition, % at 6.95 µM. 2,900 tested, 65% active. AID 743257, 2014;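 active = mean inhibition across replicates above the hit cutoff set in the primary screen, cut at about 8.5% in these data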;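 also: 0% = DMSO wells and 100% = marimastat wells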
# * marks the source's active call; other numbers are inactive results; / = not tested or not shown.
SMILES,NPR1 activator,ADAM10 inh,NPR2 activator,KLK7 zymogen act,ADAM17 inh,ADAM10 counter,ADAM17 confirm
O=C1CCC2(CCC(c3ccccc3)CC2)N1CC[C@@H](O)c1ccccc1 (stereo not given in full),-2,-4,2,/,-7,/,/
N#Cc1ccccc1CSc1ccccn1,1,12,-4,1,9.1*,-8,0
COc1ccc(OC)c(NC(=O)C2CC(C)=C(C)CC2C(=O)O)c1 (stereo not given),-3,19,-4,-1,11*,-9,-1
CS/C(=C\[N+](=O)[O-])Nc1ccc(Cl)cc1,0,16,-6,0,12*,2,1
Cc1ccc(C(C)C)cc1-n1nnc(-c2cccc(Cc3ccc4ccccc4c3)c2)c1C(C)O (stereo not given),-1,16,0,0,18*,31*,18*
CN(C)C(=O)c1cccc(-c2cccc3nccn23)c1,-1,-258,0,2,-81,/,/
COc1ccc(NS(=O)(=O)c2cccc(C(=O)NNC(=O)c3ccc(NC(C)=O)cc3)c2)cc1,0,-2,5,0,-1,/,/
COc1ccc(C2=NN(C(=O)CSc3nnc(-c4ccccc4F)o3)C(c3ccco3)C2)cc1 (stereo not given),1,5,1,0,11*,9,6
COc1ccccc1NS(=O)(=O)c1ccc(C)c(NC(=O)c2ccc(S(=O)(=O)N3CCCCCC3)cc2)c1,-2,19,0,-1,12*,36*,18*
CCOc1ccc(NS(=O)(=O)c2ccc3c(c2)CCN3C(=O)CCC(=O)O)cc1,2,14,2,-1,9.8*,-3,0
O=C(NNC(=O)C1CCC1)c1ccccc1F,5,1,3,0,9.9*,-1,2
COC(=O)c1ccc(S(=O)(=O)N2CCC(NC(=O)CCc3ccccc3)CC2)cc1,0,-4,-1,0,0,/,/
CN(CCc1ccccc1)C(=O)c1ccc(NC(=O)Cc2ccc(NC(=O)C3CCN(C(=O)C4CCCC4)CC3)cc2)cc1,1,5,4,1,11*,9,9.8*
COc1ccc(-c2csc(NC(=O)CSc3nc(SC)ns3)n2)cc1,4,33*,1,0,15*,26*,17*
COc1ccc(CN(C(=O)c2nsc(Cl)c2Cl)C(C(=O)NC2CCCC2)c2ccc(C)cc2)cc1 (stereo not given),-15,13,-12,-1,10*,14,14*
CC(C(=O)N(C)C)N1c2cccc3cccc(c23)S1(=O)=O (stereo not given),-3,-153,2,8,-36,/,/
COc1ccc(Cl)cc1C(=O)NCCS(=O)(=O)N1CCN(c2ccccc2F)CC1,-1,0,1,0,-1,/,/
O=C(NC(NC(=S)Nc1c(Cl)cccc1Cl)C(Cl)(Cl)Cl)OCc1ccccc1 (stereo not given),0,14,-2,0,12*,33*,16*
O=C(O)CN1C(=O)C(=O)N(Cc2c(F)cccc2Cl)C1=O,1,5,-5,0,-3,/,/
CC1CCCCC1N(C(=O)c1cc(C2CC2)on1)C1CCCCC1 (stereo not given),-6,5,-8,0,-4,/,/
CC(=O)NNC(=S)NC(=O)c1ccc(C)cc1,2,-2,3,0,-5,/,/
Brc1ccc2nc(-c3c[nH]c4ccccc34)cn2c1,3,-45,-4,-1,-17,/,/
CC1CCN(C(=O)COC(=O)c2ccccc2NC(=O)c2ccco2)CC1,3,-62,-2,0,-28,/,/
Cc1cccc(C)c1N=Nc1c(C)cc(O)cc1C,-11,19,-14,0,9.9*,45*,20*
CCOC(=O)[C@]12CCCCC/C=C\1N(Cc1ccc(OC)cc1)C(=O)[C@H]2CC(=O)NCC1CCCCC1,2,11,3,0,13*,9,5
SMILES,NPR1 activator,ADAM10 inh,NPR2 activator,KLK7 zymogen act,ADAM17 inh,ADAM10 counter,ADAM17 confirm
O=C(CC1SC(=Nc2ccccc2)N(CCc2c[nH]c3ccccc23)C1=O)Nc1ccccc1F (stereo not given),-7,14,1,0,9.9*,24*,13*
CC(C)C[C@H]1COc2ccc(Cl)cc2S(=O)(=O)N1Cc1cn(Cc2ccc(C(F)(F)F)cc2)nn1,1,-5,7,0,-1,/,/
CS(=O)(=O)N1CCN(c2ccc(NC(=O)C(c3ccccc3)c3ccccc3)cc2)CC1,3,17,1,0,13*,6,3
Oc1ccccc1-c1cc(-c2ccccc2Cl)[nH]n1,8,14,-12,-1,9.5*,24*,12*
O=C(NCCN1CCC(Cc2ccccc2)CC1)C1CCCN(S(=O)(=O)c2ccc([N+](=O)[O-])cc2)C1 (stereo not given),-3,-9,-5,1,-2,/,/
CN(Cc1ccccc1)C(=O)OCc1cn(Cc2ccccc2)nn1,1,0,2,0,0,/,/
Cc1sc(-c2ccccn2)nc1OC(=O)c1ccc(Cl)cc1,5,1,12,0,0,/,/
CC(CCN1CCC(C(O)(c2ccccc2)c2ccccc2)CC1)Oc1ccccc1C#N (stereo not given),-28,1,-20,0,3,/,/
CCCCNC(=O)C[C@H]1C[C@@]2(C(=O)OC)C(=C[C@H](C3CCCC3)O[C@@H]2C)N(CCc2ccc(OC)c(OC)c2)C1=O,-3,-5,5,0,1,/,/
O=C(Cc1cccc(C(F)(F)F)c1)Nc1ccc(S(=O)(=O)N2CCCC2)cc1,-2,16,4,0,6,/,/
CC1(C(=O)Nc2ccc(Cl)c(Cl)c2)CCN1C(=O)C1CCCCC1 (stereo not given),0,-1,1,0,10*,9,9.9*

# Source: PubChem BioAssay (several laboratories)
